# Results from PubChem BioAssay (NCATS).
# Activity calls are given as the source filed them. Calls follow the shape of the dose curve; as a rule, active = well fitted curve in the direction sought with a large enough effect; inactive = no such curve, though single readings can be large or run the other way.
# Target: Alpha-galactosidase A (Homo sapiens) (UniProt P06280)
# Assay: Counterscreen for Glucocerebrosidase Inhibitors: qHTS Assay for Human alpha-Galactosidase at pH 4.5 (AID 992)
# Conditions: purified enzyme, fluorogenic substrate; series mostly up to 76.9 µM
# Text: NIH Chemical Genomics Center [NCGC]
# NIH Molecular Libraries Screening Centers Network [MLSCN]
# PI Name: Zheng, Wei [NIH]
# Alpha-galactosidase is a homodimeric glycoprotein that hydrolyzes the terminal alpha-galactosyl moieties from glycolipids and glycoproteins. Deficiency of this enzyme results in Fabry Disease with progressive accumulation of globotriaosylceramide and other glycosphingolipids in vascular endothelial cells that causes renal failure, myocardial infarction and stroke, and premature death in patients. It has reported that the improper folding and trafficking of alpha-galactosidase resulted from the genetic mutations may account for a significant numbers of Fabry patients. […] We optimized this alpha-galactosidase assay in 1536-well plate format for identifying the novel small molecule inhibitors with the structures other than the sugar analogs in order to develop the new pharmacological chaperones.
# NCGC Assay Protocol Summary:
# This is a fluorogenic enzyme assay with 4-Methylumbelliferyl alpha-D-galactopyranoside as the substrate and human […] as the enzyme preparation. Upon the hydrolysis of this fluorogenic substrate, the resulting product, […]. 4-Methyllumbelliferone, can be excited at 365 nm and emits at 440 nm which can be detected by a standard fluorescence plate reader. Data were normalized to the controls for basal activity (without enzyme) and 100% activity (with enzyme). In the AC50 values were determined from concentration-response data modeled with the standard Hill equation.
# Assay buffer: 50 mM citric acid, 0.005% Tween-20, pH 4.5. (pH 4.5 is an optimal condition for this enzyme assay)
# 1536-well assay protocol for the human alpha-galactosidase:
# (1) Add 2 ul/well of enzyme (2 nM final)
# (2) Add 23 nL compounds in DMSO solution. The final titration was 0.7 nM to 77 uM.
# (3) Add 1 ul of substrate (80 uM final)
# (4) Incubate at room temperature for 20 min.
# (5) Add 2 ul stop solution (1M NaOH and 1M Glycine mixture, pH 10)
# (6) Detect the assay plate in a ViewLux plate reader (PerkinElmer) with Ex=365 nm and Em=440nm.
# Keywords: Alpha-galactosidase, Fabry Disease, pharmacological chaperone, chaperone therapy, high throughput screening, alpha-galactosidase inhibitor, MLSMR, MLSCN, NIH Roadmap, qHTS and NCGC
# Alpha-galactosidase A (Homo sapiens), sequence (P06280 whole entry, looked up): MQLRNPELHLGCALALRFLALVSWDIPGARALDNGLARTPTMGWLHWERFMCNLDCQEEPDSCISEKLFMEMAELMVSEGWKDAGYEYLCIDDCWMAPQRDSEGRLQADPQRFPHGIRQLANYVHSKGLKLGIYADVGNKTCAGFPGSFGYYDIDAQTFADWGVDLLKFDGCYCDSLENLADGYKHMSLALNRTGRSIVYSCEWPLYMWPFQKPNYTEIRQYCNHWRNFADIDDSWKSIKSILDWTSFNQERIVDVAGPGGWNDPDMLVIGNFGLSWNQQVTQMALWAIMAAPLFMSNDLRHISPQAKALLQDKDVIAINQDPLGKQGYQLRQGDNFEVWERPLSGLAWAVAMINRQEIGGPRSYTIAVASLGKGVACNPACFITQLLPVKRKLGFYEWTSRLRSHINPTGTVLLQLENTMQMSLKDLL
row,SMILES,outcome
1,CNc1ccc2oc(C[C@H]3O[C@]4(CC[C@H]3C)O[C@H]([C@H](C)C(=O)c3ccc[nH]3)[C@H](C)C[C@H]4C)nc2c1C(=O)O,inactive
2,O=C(Cc1ccc(Cl)c(Cl)c1)N1CCCC[C@H]1CN1CCCC1,inactive
3,O=C1CC[C@@]2(O)[C@H]3Cc4ccc(O)c5c4[C@@]2(CCN3CC2CC2)[C@@H]1O5,inactive
4,C[C@H](N)Cc1c[nH]c2ccc(OCc3cccs3)cc12,inactive
5,C[C@@H](Cc1ccc(OCC(=O)O)cc1)NC[C@H](O)c1cccc(Cl)c1,inactive
6,C[C@H](N)Cc1cnc[nH]1,inactive
7,N[C@H](CCP(=O)(O)O)C(=O)O,inactive
8,COc1ccc(CCN)cc1O,inactive
9,NC[C@H](CP(=O)(O)O)c1ccc(Cl)cc1,inactive
10,Oc1ccc2c3c1O[C@H]1c4oc5ccccc5c4C[C@]4(O)[C@H](C2)N(CC2CC2)CC[C@@]314,inactive
11,C=CCN1CC[C@@]23c4c5ccc(O)c4O[C@H]2/C(=N\N=C2/CC[C@@]4(O)[C@H]6Cc7ccc(O)c8c7[C@@]4(CCN6CC=C)[C@@H]2O8)CC[C@]3(O)[C@@H]1C5,inactive
12,COC(=O)c1cc2c(cn1)[nH]c1ccccc12,inactive
13,Cc1o[nH]c(=O)c1C[C@H](N)C(=O)O,inactive
14,COc1cc(CCN)ccc1O,inactive
15,N[C@@]1(C(=O)O)CC[C@H](C(=O)O)C1,inactive
16,N[C@H](C(=O)O)c1cc(=O)[nH]o1,inactive
17,CC(C)[C@@]1(NC(=O)[C@@H]2C[C@H]3c4cccc5[nH]cc(c45)C[C@@H]3N(C)C2)O[C@@]2(O)[C@H]3CCCN3C(=O)[C@H](Cc3ccccc3)N2C1=O,inactive
18,N#CC(C#N)=Cc1ccc([N+](=O)[O-])c(O)c1,inactive
19,N[C@@H](Cn1cc(I)c(=O)[nH]c1=O)C(=O)O,inactive
20,C=C(C)[C@H]1CN[C@H](C(=O)O)[C@@H]1CC(=O)O,inactive

row,SMILES,outcome
1,CN1CC[C@@]23CCCC[C@@H]2[C@@H]1Cc1ccc(O)cc13,inactive
2,COc1ccc2[nH]cc(CCN(C)C)c2c1,inactive
3,COc1ccc(-n2nc(C(F)(F)F)cc2-c2ccc(Cl)cc2)cc1,inactive
4,C=CCN1CCC2(C)c3cc(O)ccc3C[C@H]1[C@H]2C,inactive
5,CN(C(=O)Cc1ccc(Cl)c(Cl)c1)[C@@H](CN1CCCC1)c1cccc(OCC(=O)O)c1,inactive
6,O=C1NCN(c2ccccc2)C12CCN(C[C@H]1COc3ccccc3O1)CC2,inactive
7,C[C@H](N)Cc1c[nH]c2ccc(O)cc12,inactive
8,CN1C(=O)CCS(=O)(=O)[C@H]1c1ccc(Cl)cc1,inactive
9,CN1[C@@H]2CC[C@H]1CC(O[C@@H](c1ccccc1)c1ccc(Cl)cc1)C2 (stereo not given in full),inactive
10,N[C@H](CP(=O)(O)O)C(=O)O,inactive
11,CC(C)(C)c1o[nH]c(=O)c1C[C@H](N)C(=O)O,inactive
12,C/C(O)=C(/C#N)C(=O)Nc1cc(Br)ccc1Br,inactive
13,N[C@H](CCCCCP(=O)(O)O)C(=O)O,inactive
14,COC(=O)N1CCN(C(=O)Cc2ccc(Cl)c(Cl)c2)[C@H](CN2CCCC2)C1,inactive
15,CN1CCN(c2ccc3ccccc3n2)CC1,inactive
16,Oc1ccc2c3c1O[C@H]1c4[nH]c5ccccc5c4C[C@]4(O)[C@H](C2)N(CC2CC2)CC[C@@]314,inactive
17,CC[C@]1(C2=NCCN2)Cc2ccccc2O1,inactive
18,CCOC(=O)c1ncn2c1[C@H]1CCCN1C(=O)c1cc(OC)ccc1-2,inactive
19,COc1ccc(CNC(=O)/C=C\c2ccc3[nH]cc(CCN(C)C)c3c2)cc1,inactive
20,CP(=O)(O)CCCN,inactive
